Experimental findings from PubChem BioAssay (NCATS) are described below.

For one assay, the system named is HEK293. The experiment in a line: Cytotoxic Profiling of Annotated Libraries Using Quantitative High-Throughput Screening (AID 1296008). Particulars: Five cell lines viability, CellTiter-Glo ATP luminescence, 48-72 h; max response: stronger effect = lower value. The method, boiled down:
(§1)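 Cytotoxicity was measured as CellTiter-Glo ATP luminescence, read after 10 min at room temperature. Compound treatment of the cells lasted 48 or 72 hr at 37 degrees Celsius in a qHTS format.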
(ATP-based viability assays read luminescence as a measure of living cells.)

Assay [1] concerns HaCat. The description is as above. The note with it: Five cell lines viability, CellTiter-Glo ATP luminescence, 48-72 h; max response: stronger effect = lower value. The gist of the method: as §1
For the next assay, the system named is KB-3-1. The assay is described as above. The note with it: Five cell lines viability, CellTiter-Glo ATP luminescence, 48-72 h; max response: stronger effect = lower value. The gist of the method: as §1
The subject of another assay is NIH3T3. The assay is described as above. The note with it: Five cell lines viability, CellTiter-Glo ATP luminescence, 48-72 h; max response: stronger effect = lower value. The method, boiled down: as §1
A further assay deals with MCC-13. The assay is described as follows: qHTS assay to identify novel small-molecules to repurpose for Merkel cell carcinoma treatment (AID 1296009). Particulars: MCC and control cell lines, CellTiter-Glo viability, 72 h; series mostly up to 46 µM. The gist of the method: (§2)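 Cell viability, measured as CellTiter-Glo luminescence, was normalized between DMSO and no-cell wells. The cells had been exposed to 8- or 11-point compound dilutions for 72 hr at 37 degree celsius.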

The next assay has as its system MCC-26. The assay is described as above. The note with it: MCC and control cell lines, CellTiter-Glo viability, 72 h; series mostly up to 46 µM. The method, boiled down: as §2
A further assay deals with MKL-1. The description is as above. The note with it: MCC and control cell lines, CellTiter-Glo viability, 72 h; series mostly up to 46 µM. The gist of the method: as §2
Another assay concerns MKL-2. The description is as above. The note with it: MCC and control cell lines, CellTiter-Glo viability, 72 h; series mostly up to 46 µM. The method, boiled down: as §2
Assay [2] has as its system HACAT. Described as above. Particulars: MCC and control cell lines, CellTiter-Glo viability, 72 h; at 44.8 µM (top of the series) unless noted. The gist of the method:
as §2

The test system of the next assay is HEK293T. The assay is described as above. The note with it: MCC and control cell lines, CellTiter-Glo viability, 72 h; at 44.8 µM (top of the series). The gist of the method:
as §2

SMILES strings stand for the structures. Several values for one entry are separate records, joined by “and”; a condition that tells them apart may be missing. Equal entries are not always repeated. Results filed as inconclusive are left out. A structure can be active in one record and inactive in another. Activity calls are given as the source filed them. Calls follow the shape of the dose curve; as a rule, active = well fitted inhibition curve with a large enough effect; inconclusive = small, poorly fitted or top-dose-only effect; inactive = flat fitted curve, though single readings scatter.
% is scaled to controls: 0 for no effect and ±100 for the full control effect; potency is read from the fitted curve at half-maximal effect.
Also: nearly all actives have a fitted effect of over 60% in size.

Consider `Cc1ccnc(NS(=O)(=O)c2ccc(NC(=O)Nc3ccc(S(=O)(=O)Nc4nccc(C)n4)cc3)cc2)n1`, for which the Potency was 0.418 µM (active) in the assay with HEK293, 1.48 µM (active) with HaCat [1], 2.35 µM (active) with KB-3-1 and 2.09 µM (active) in the assay with NIH3T3. Further, the max response in the assay on HEK293 is -3.29% (inactive); in the assay on HaCat [1], -9.99% (inactive); with NIH3T3 it was -7.88% (inactive). Further, the result in the assay with KB-3-1 was inactive. For the same compound, the Potency entry in the assay with MCC-13, with MCC-26, in the assay with MKL-1 and in the assay with MKL-2 was “inactive” throughout.

`Cc1c(C)c2c(c(C)c1O)CCC(C)(COc1ccc(CC3SC(=O)NC3=O)cc1)O2` (stereo not drawn): the max response in the assay with HEK293 was -17% (inactive); with KB-3-1 it was -2.71% (inactive) and -9.42% (inactive); with NIH3T3, -1.07% (inactive). In addition, the compound was called inactive with HEK293, in the assay on HaCat [1], in the assay with NIH3T3, with HACAT [2] and in the assay on HEK293T. Moreover, the Potency result with MCC-13, in the assay with MCC-26, in the assay with MKL-1 and with MKL-2 was “inactive” throughout.

Regarding `O=C1CCC(N2C(=O)c3ccccc3C2=O)C(=O)N1` (stereo not drawn), the max response is -7.21% (inactive) with HEK293; 2.55% (inactive) in the assay on HaCat [1]; 0.83% (inactive) and 2.13% (inactive) with KB-3-1; -0.804% (inactive) with NIH3T3. Further, the outcome in the assay with HEK293, in the assay on HaCat [1], in the assay with NIH3T3, with HACAT [2] and in the assay on HEK293T was inactive. Moreover, the Potency result with MCC-13, in the assay with MCC-26, in the assay on MKL-1 and in the assay on MKL-2 was “inactive” throughout.

Consider `Cc1cnc(Nc2ccc(OCCN3CCCC3)cc2)nc1Nc1cccc(S(=O)(=O)NC(C)(C)C)c1`, for which the figures for the Potency with HEK293, in the assay with HaCat [1] and in the assay on KB-3-1 were 5.17 µM (active), 5.8 µM (active) and 6.51 µM (active), respectively. Further, the results for the max response in the assay on HEK293, in the assay on HaCat [1] and in the assay on KB-3-1 were 0.504% (inactive), 2.79% (inactive) and 5.89% (inactive), respectively. The result in the assay with NIH3T3 was inactive. Further, the Potency result in the assay with MCC-13, with MCC-26 and in the assay with MKL-1 was “inactive” in each case.

Consider `Cc1cn[nH]c1`, for which the Potency is 4.69 µM (active) in the assay on HEK293; “inactive and 5.9 µM (active)” in the assay on MKL-1. Further, the outcome in the assay with HEK293, in the assay with HaCat [1], with KB-3-1, in the assay with HACAT [2] and in the assay on HEK293T was inactive. Also, the max response with HaCat [1] is -8.18% (inactive); with KB-3-1 it was 12.8% (inactive); with NIH3T3, 3% (inactive). Further, the Potency entry with MCC-13, with MCC-26 and in the assay on MKL-2 was “inactive” each time.

As for `CC(C=CC1=C(C)CCCC1(C)C)=CC=CC(C)=CC(=O)O`, the results for the max response in the assay on HEK293, in the assay on KB-3-1 and with NIH3T3 were 1.74% (inactive), 4.44% (inactive) and -0.0926% (inactive), respectively. The call in the assay on HEK293, in the assay on HaCat [1], with KB-3-1, in the assay on NIH3T3, with HACAT [2] and with HEK293T was inactive. The Potency entry in the assay on MCC-13, with MCC-26, in the assay on MKL-1 and with MKL-2 was “inactive” each time.

With `NC(=O)c1cnccn1`, the max response in the assay with HEK293 was -0.963% (inactive); in the assay with HaCat [1], -6.4% (inactive); in the assay on KB-3-1 it was -14% (inactive); with NIH3T3, 3.86% (inactive) and 2.38% (inactive). Further, the call in the assay on HEK293, in the assay on HaCat [1], in the assay with KB-3-1, with HACAT [2] and in the assay on HEK293T was inactive. The Potency entry in the assay with MCC-13, with MCC-26, in the assay on MKL-1 and with MKL-2 was “inactive” in each case.

For the compound `OC(CCN1CCCCC1)(c1ccccc1)C1CC2C=CC1C2` (stereo not drawn), the call with HEK293, with HaCat [1], in the assay on KB-3-1, in the assay on NIH3T3, in the assay on HACAT [2] and in the assay with HEK293T was inactive. In addition, the max response in the assay with HaCat [1] is -0.0685% (inactive); with KB-3-1 it was -2.63% (inactive) and -12.8% (inactive). The Potency entry in the assay on MCC-13, with MCC-26, in the assay on MKL-1 and in the assay on MKL-2 was “inactive” in each case.

As to `N=c1nc(N2CCCCC2)cc(N)n1O`, the max response was 3.36% (inactive) in the assay on HEK293 and 3.13% (inactive) with NIH3T3. Besides, the call with HEK293, in the assay on HaCat [1], with NIH3T3, with HACAT [2] and in the assay on HEK293T was inactive. In addition, the Potency result in the assay with MCC-13, with MCC-26, in the assay on MKL-1 and with MKL-2 was “inactive” each time.

For the compound `COc1ccc(CCN2CCN(CCCc3ccccc3)CC2)cc1OC`, the Potency in the assay on HEK293 is 6.51 µM (active). In addition, the max response with HEK293 is -22.2% (inactive); with KB-3-1, 0.435% (inactive) and -5.04% (inactive); in the assay with NIH3T3 it was 1.46% (inactive). Moreover, the compound was classed as inactive in the assay with HaCat [1], with NIH3T3 and in the assay with HACAT [2]. Moreover, the Potency entry with MCC-13, with MKL-1 and in the assay with MKL-2 was “inactive” throughout.

With `COc1cc(Nc2ncc3c(n2)-c2ccc(Cl)cc2C(c2c(F)cccc2OC)=NC3)ccc1C(=O)O`, the Potency in the assay with HEK293 is 23.1 µM (active); in the assay on HaCat [1] it was 16.4 µM (active) and 833 nM (active); with KB-3-1 it was 2.09 µM (active); in the assay with NIH3T3 it was 7.43 µM (active). Also, the max response in the assay with HEK293 was -33.7% (inactive). Moreover, the Potency result with MCC-26 and with MKL-2 was “inactive” each time.

In the case of `CC1(C)CNc2cc(NC(=O)c3cccnc3NCc3ccncc3)ccc21`, the Potency with HEK293 was 5.8 µM (active); with NIH3T3, 10.3 µM (active). Further, the max response in the assay with HEK293 is -29.2% (inactive); in the assay on KB-3-1, 3.54% (inactive) and 4.82% (inactive); in the assay with NIH3T3, -1.33% (inactive). In addition, the outcome in the assay on HaCat [1] and with HACAT [2] was inactive. The Potency entry in the assay on MCC-13, with MCC-26, in the assay on MKL-1 and with MKL-2 was “inactive” in each case.

Regarding `O=NN(CCCl)C(=O)NCCCl`, the outcome in the assay on HEK293 and in the assay on HEK293T was “inactive; activator” in each case. Also, the max response with HaCat [1] is -4.95% (inactive); with KB-3-1, 10.2% (inactive) and 5.9% (inactive); with NIH3T3, 3.76% (inactive) and 1.65% (inactive). The result with HaCat [1] and in the assay on HACAT [2] was inactive. The Potency entry with MCC-13, in the assay with MCC-26, in the assay with MKL-1 and in the assay on MKL-2 was “inactive” in each case.
